Compound activity from PubChem BioAssay.
KB-3-1 tox: kills parental KB-3-1 adenocarcinoma cells; AID 1347075; hit rate 1.4% among 400,000; KB-3-1 viability, CellTiter-Glo ATP luminescence, 72 h; Potency, µM (top dose mostly 46.1 µM), most hits filed as cytotoxic; also: nearly all actives have a fitted effect of over 60% in size
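Multi-concentration cytotoxicity screen in KB-3-1 cells grown in DMEM lacking phenol red with 10% FBS. After 72 h at 37 °C with compound, ATP-dependent luminescence was recorded.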
HT1080-NT tox: kills 2HG-producing HT-1080-NT fibrosarcoma cells; HT-1080-NT fibrosarcoma viability, CellTiter-Glo ATP luminescence, 48 h; Potency, µM (titrated, usually from 46.1 µM), without a hit: at the top dose activity, negative = less viability, hits mostly cytotoxic; hit rate 1.6% among 360,000; AID 686970;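 also: NT is the 2HG producing partner of a matched IDH1 knockdown line; 0% = DMSO-treated cells and -100% = media-only wells without cells; nearly all actives have a fitted effect of over 55% in size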
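750 cells/well, RPMI + 5% FBS; 2 h settle, compound pin-transfer, 48 h at 37 degrees C. CellTiter-Glo 10 min RT, luminescence. Normalized to DMSO and media-only wells.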
TDP1 cell CPT: growth inhibition of DT40 Tdp1-/-;hTDP1 cells with camptothecin (screen for TDP1 inhibitors). hit rate 12% among 420,000. Potency, µM (series often up to 46.2 µM), without a hit: at the top dose activity change, negative = growth inhibition, hits mostly inhibitors. chicken DT40 Tdp1-/-;hTDP1 cells + 20 nM CPT, ATP luminescence, 48 h. AID 686979; also: nearly all actives have a fitted effect of over 55% in size
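Chicken DT40 Tdp1-/- cells stably complemented with human TDP1 were seeded at 400 cells/well in medium containing 20 nM camptothecin, exposed to pin-transferred compounds, and grown at 37 °C for at least 48 hr. Viability was read as ATP luminescence.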
DT40 TDP1 no CPT: qHTS for Inhibitors of human tyrosyl-DNA phosphodiesterase 1 (TDP1): qHTS in cells in absence of CPT; hit rate 15% among 420,000; Potency, µM (highest dose often 46.2 µM), for the others: at the top dose activity change, negative = growth inhibition, most hits filed as inhibitors; DT40 Tdp1-/- hTDP1 cells, no CPT, ATP luminescence, 48 h; also: nearly all actives have a fitted effect of over 55% in size
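Chicken DT40 Tdp1-/- cells complemented with human TDP1, screened without camptothecin (DMSO vehicle only), 400 cells/well. Compounds pin-transferred, cells incubated at 37 °C for at least 48 hr. Growth read as ATP-dependent luminescence (CellTiter-Glo, 30 min at RT).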
KB-V1 cytotox: kills drug-selected multidrug resistant KB-V1 cells. KB-V1 MDR cells viability, CellTiter-Glo, 72 h. Potency, µM (doses to about 46.1 µM), usual class: cytotoxic. hit rate 3.4% among 400,000; also: nearly all actives have a fitted effect of over 60% in size
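KB-V1, DMEM (no phenol red) + 10% FBS; cpd pin-transferred, titration series; 72 h, 37 degrees C; CellTiter-Glo, luminescence. Data normalized, curve-fit.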
HT1080 IDH1KD tx: kills HT-1080 cells with IDH1 knockdown | hit rate 2% among 360,000 | Potency, µM (series often up to 46.1 µM), inactives show at the highest dose activity, negative = toxicity, most hits filed as cytotoxic | HT-1080 IDH1 knockdown viability, ATP luminescence, 48 h;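 also: 0% = DMSO wells and -100% = cell-free medium wells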
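Knockdown cells (IDH1KD HT-1080) received compounds 2 h after plating at 750 cells/well and were kept 48 h at 37 °C in 5% FBS RPMI. A CellTiter-Glo luminescence read gave % activity for curve fitting.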
* marks the source's active call; other numbers are inactive results; i = inactive; ? = inconclusive; . = not tested or not shown; [ ] = another dose, or the depositor's remark. Sampled rows, rich in hits. Any-hit rate of the full collection: about 19%. Calls follow the shape of the dose curve; as a rule, active = well fitted curve in the direction sought with a large enough effect; inconclusive = small, poorly fitted or top-dose-only effect, or another doubt; inactive = no such curve, though single readings can be large; an effect the other way counts as inactive or inconclusive. Unless noted, % is scaled to controls: 0 for no effect and ±100 for the full control effect; potency is read from the fitted curve at half-maximal effect.

SMILES	KB-3-1 tox	HT1080-NT tox	TDP1 cell CPT	DT40 TDP1 no CPT	KB-V1 cytotox	HT1080 IDH1KD tx
C=CCn1c(COc2ccccc2)nnc1SCC(=O)N/N=C/c1ccc(C)cc1	i	7.5%	?	?	i	1.2%
O=S(=O)(c1ccccc1)N1CCN(c2ncnc3scc(-c4ccccc4)c23)CC1	i	-19.0%	16.4µM*	?	?	-24.5%
O=C(CCN1C(=O)/C(=C/c2ccccc2)SC1=S)N[C@@H](CO)Cc1ccccc1	?	2.2%	18.4µM*	10.3µM*	i	-13.1%
C=CCn1c(=N)n(CC(=O)c2ccc(Br)s2)c2ccccc21	14.6µM*	-29.7%	?	18.4µM*	i	-23.4%
COc1ccc(-c2nc(-c3ccccc3OC)no2)cc1OC	?	-4.4%	?	?	6.51µM*	-19.3%
O=C(Nc1ccc(S(=O)(=O)N2CCOCC2)cc1)c1cc(-c2cc(Cl)ccc2O)n[nH]1	11.6µM*	?	6.51µM*	5.8µM*	?	16.4µM*
Cc1cc(C)c2cc(CN(CCCN(C)C)C(=S)NCc3ccccc3)c(=O)[nH]c2c1	i	?	20.6µM*	?	i	?
CCc1nc2c(OCc3c(C)noc3C)cccn2c1N(C)C(=O)c1ccccc1F	i	18.9%	-12.3%	-12.9%	i	8.4%
COc1cc(-c2nnc(SCC(=O)Oc3ccc(C)cc3C)o2)cc(OC)c1OC	i	.	1.1%	0.5%	i	.
O=C(CSc1nnc(COc2ccc(Cl)cc2)o1)N1c2ccccc2CCc2ccccc21	i	-22.0%	?	14.6µM*	i	?
N#C/C(=C\c1ccc(O)cc1)C(=O)NCC1CCCO1 (centres undefined)	i	.	.	.	i	.
CCN1CCN(c2nnc(-n3cccc3C(=O)Nc3cccc(OC)c3)s2)CC1	i	.	-24.7%	?	i	.
COc1ccc2[nH]c(C)c(CCNC(=S)Nc3cccc(C)c3C)c2c1	i	-7.1%	?	20.6µM*	i	-2.8%
Cn1ccc2c(N(Cc3ccccc3)Cc3ccccc3)cc3c(c21)C1CCC3C1 (centres undefined)	i	3.4%	18.4µM*	18.4µM*	i	-9.2%
COc1ccccc1NC(=O)c1ccc(SCC(=O)NCc2ccccc2Cl)c([N+](=O)[O-])c1	i	-12.0%	?	?	i	-11.3%
CN(CC(=O)Nc1ccc(F)c(F)c1F)C(=O)Cc1ccc(S(=O)(=O)N2CCOCC2)s1	i	8.5%[9.24 µM]	?	6.3%	i	2.0%
COC(=O)c1ccc2nc(-c3ccc4c(c3)OCO4)cn2c1	i	12.1%	-10.7%	-13.5%	i	22.6%
CCN(CC(=O)Nc1cccc(C(C)=O)c1)S(=O)(=O)c1ccc(OC)cc1	i	2.3%	1.6%	?	?	-0.4%[9.24 µM]
O=C(NCC(c1cccnc1)N1CCN(c2ccc(F)cc2)CC1)c1cccc(Cl)c1 (centres undefined)	i	-22.2%	16.4µM*	10.3µM*	i	-29.9%
CN(C)S(=O)(=O)c1ccc(C(=O)NCCc2ccco2)cc1	i	?	-7.6%	23.1µM*	i	-4.2%
Cc1ccc(C2=NCCn3c2c2ccc([N+](=O)[O-])cc2[n+]3[O-])cc1	?	-1.4%	4.11µM*	10.3µM*	?	-6.0%
Cc1ccc(O)c(NC(=S)NC(=O)/C=C/c2ccccc2)c1	i	6.5%	24.0%	-26.7%	?	5.5%
CC1CCCN(CCCNC(=O)c2ccc3c(c2)N(Cc2cccc(Cl)c2)C(=O)c2ccccc2S3(=O)=O)C1 (centres undefined)	.	.	6.51µM*	5.8µM*	.	.
NS(=O)(=O)c1ccc(CCNC(=O)CN2C(=O)COc3ccc(S(=O)(=O)N4CCCC4)cc32)cc1	?	-6.6%	-6.6%	4.2%	?	13.8%
O=C(NCc1ccc(N2CCCC2=O)cc1)Nc1cccc(Cl)c1	i	-2.7%	-25.9%	?	16.4µM*	-23.7%
SMILES	KB-3-1 tox	HT1080-NT tox	TDP1 cell CPT	DT40 TDP1 no CPT	KB-V1 cytotox	HT1080 IDH1KD tx
CC1CN(C(=O)c2cc(S(=O)(=O)N3CCCC3)ccc2Cl)CC(C)O1 (centres undefined)	i	23.2%	-19.2%	?	i	17.3%
COCC(=O)N1CCC[C@@]2(CCN(C(=O)Nc3cccc(C#N)c3)C2)C1	.	.	14.8%	-1.9%	.	.
COc1ccc2c(c1)c1ncn(Cc3ccco3)c(=O)c1n2C	i	-14.7%	-5.4%	13µM*	?	-19.0%
Cc1cc(C)n2nc(SCC(=O)Nc3ccc(O)cc3)nc2n1	i	-2.4%	2.1%	-4.0%	i	-11.6%
Cc1cc(N2CCN(S(=O)(=O)c3ccc(Br)cc3)CC2)n2ncnc2n1	i	-6.4%	-13.5%	-22.1%	?	-8.8%
COCCCNc1ccn2nc(-c3ccccc3)cc2n1	i	28.7%	-22.1%	-22.7%	i	5.5%
COc1ccc(S(=O)(=O)Oc2ccc3c(c2)O/C(=C\c2cccnc2)C3=O)cc1	i	-0.3%	?	14.6µM*	i	13.6%
Cc1ccc(S(=O)(=O)N2[C@H](CC(=O)c3ccccc3)OC[C@@H]2C(C)C)cc1	?	-17.4%	?	?	?	-18.0%
COCCCNc1nc2c(-c3cccc(Br)c3)nnn2c2ccccc12	i	.	?	?	i	.
COc1ccccc1NC(=O)N1CCN(c2ccc3nnc(-c4ccc(F)cc4)n3n2)CC1	i	25.9µM*	18.4µM*	?	?	?
Cc1ccc(Cl)cc1-n1ncc2c(NCCC3=CCCCC3)ncnc21	i	.	16.4µM*	?	?	.
Cc1ccc(F)c(S(=O)(=O)NC(=O)C2(C)CCN2C(=O)CCC2CCCC2)c1 (centres undefined)	i	?	0.6%	6.4%	i	18.4%
NC(=S)N/N=C/c1ccc(-c2ccc(Cl)c(Cl)c2)o1	i	-17.0%	23.1µM*	13µM*	i	-11.9%
